The sample as a whole holds a higher share of hits than the screen did.
DRV1 agonist = qHTS for Agonists of Human Resolvin D1 Receptor DRV1; CHO-K1 GPR32 beta-arrestin PathHunter luminescence, 90 min; zero percent set by DMSO-only wells; AID 1346428, 2018; Probable G-protein coupled receptor 32 (Homo sapiens), O75388; activation, % at 76.9 µM; 2.5% of 48,000 active;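 active = activation of at least 60% and not above a set upper limit, about 1 call in 100 departs from these limits; inconclusive = activation of 40% to 60%, or above that upper limit; inactive = activation under 40%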
Target sequence (O75388 whole entry, looked up): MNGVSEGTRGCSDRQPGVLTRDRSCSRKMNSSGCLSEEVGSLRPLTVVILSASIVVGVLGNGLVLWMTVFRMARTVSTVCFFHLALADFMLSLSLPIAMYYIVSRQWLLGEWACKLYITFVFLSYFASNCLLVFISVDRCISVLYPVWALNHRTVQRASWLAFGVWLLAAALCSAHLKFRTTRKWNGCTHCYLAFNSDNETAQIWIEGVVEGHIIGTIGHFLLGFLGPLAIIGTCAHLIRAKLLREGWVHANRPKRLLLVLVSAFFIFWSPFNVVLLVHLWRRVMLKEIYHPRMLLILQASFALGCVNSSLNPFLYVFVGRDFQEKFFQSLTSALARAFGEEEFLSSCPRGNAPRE
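Agonism was scored by beta-Gal fragment complementation (chemiluminescent read, 1 h detection at ambient temperature) reporting beta-arrestin binding to GPR32 in engineered CHO-K1 cells. Compound treatment lasted 90 min at 37 C, normalized to a DMSO basal control.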
AID inh = Primary qHTS assay for inhibitors of Activation Induced Cytidine Deaminase (AID): AID signal | AID deamination FRET fluorescence, UDG-coupled, 4 h | 0.32% of 91,000 active | Potency, µM (series often up to 115 µM), hits mostly inhibitors | Single-stranded DNA cytosine deaminase (Homo sapiens), Q9GZX7 | AID 1347428, 2020; note: nearly all actives have a fitted effect of over 25% in size
Target sequence (Q9GZX7 whole entry, looked up): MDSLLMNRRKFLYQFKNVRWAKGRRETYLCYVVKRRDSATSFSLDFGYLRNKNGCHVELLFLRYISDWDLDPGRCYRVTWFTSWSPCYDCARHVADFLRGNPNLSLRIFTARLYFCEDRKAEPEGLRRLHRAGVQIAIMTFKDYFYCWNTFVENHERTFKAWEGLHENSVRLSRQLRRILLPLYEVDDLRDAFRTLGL
UDG counterscr = Primary qHTS assay for inhibitors of Activation Induced Cytidine Deaminase (AID): UDG Counterscreen signal | FRET deamination/UDG coupled assay, UDG read, 4 h | 0.14% of 91,000 active | Potency, µM (series often up to 115 µM), usual class: inhibitors | Uracil-DNA glycosylase; note: nearly all actives have a fitted effect of over 65% in size
Numbers stand for hits; n = inactive; u = inconclusive; x = not tested or not shown; ! = not active in a repeat. Unless noted, calls come from the whole dose curve; as a rule, active = well fitted curve in the direction sought with a large enough effect; inconclusive = small, poorly fitted or top-dose-only effect, or another doubt; inactive = no such curve, though single readings can be large; an effect the other way counts as inactive or inconclusive.

SMILES	DRV1 agonist	AID inh	UDG counterscr
CCn1c(CC23CC4CC(CC(C4)C2)C3)nnc1SCc1ccc(F)cc1	x	n	n
COc1cc(C(c2c(C)[nH][nH]c2=O)c2c(C)[nH][nH]c2=O)ccc1OC(=O)c1cccc(C)c1	n	22.4µM	n
COc1ccccc1C(=O)Nc1nc2nc(C)c(Cc3ccccc3)c(=O)n2[nH]1	n	35µM	n
O=C(Nc1c(Cl)cc(Cl)cc1Cl)C12CC3CC(CC(Cl)(C3)C1)C2	x	n	n
O=C(CCc1nc(-c2ccccc2)c(-c2ccccc2)o1)N1CCCCC1	x	n	n
CCN(CC)CCNC(=O)COc1ccc(Cl)cc1	n	x	x
CCOc1ccc2c(c1)cc(C(=O)Nc1ccc(F)cc1F)n2C	x	n	n
CN(CCOc1ccc(Cl)cc1)Cc1cc(=O)oc2cc(O)c(Cl)cc12	x	n	n
COc1ccc(Nc2ncc3c(n2)CCN(Cc2cc(Br)cs2)C3)c(OC)c1	n	u	89µM
c1ccc(CN2CCC(=NNc3nncc4ccccc34)CC2)cc1	x	n	n
O=C(NCCc1ccc(Cl)cc1)c1ccc(CS(=O)(=O)Cc2ccccc2F)o1	111.4	n	n
COc1cc(OC)c(N(C)C(=O)c2nn(C)c3c2CSc2ccccc2-3)cc1Cl	n	45µM	n
Cc1ccc(NC(=O)Cn2nnc(C(=O)NCCc3ccccc3)c2N)cc1C	n	n	n
OC(CNC(=S)Nc1ccc(Cl)cc1Cl)COCc1ccco1 (configuration not stated)	x	n	n
O=C1CC(c2nc3ccccc3n2CCCCOc2ccccc2)CN1c1ccccc1Cl (configuration not stated)	n	u	89.1µM
O=C(Nc1cccc(N2CCCC2=O)c1)c1ccccc1SC1CCS(=O)(=O)C1 (configuration not stated)	x	n	n
C#CCN1CCC(C(=O)N(C)Cc2ccc(Br)o2)CC1	x	n	n
Cc1ccc(NS(=O)(=O)c2ccc3[nH]c4c(c3c2)CCCC4)cc1N(C)C	92	n	n
COc1ccc(S(=O)(=O)NCC(=O)O)cc1OC	x	n	n
Cc1cccc(COC(=O)C2=NN(C3CCS(=O)(=O)C3)C(=O)CC2)c1 (configuration not stated)	x	n	n
Cc1ccc2[nH]c(CSc3nnc(NC(=O)COc4ccccc4)s3)cc(=O)c2c1	76	n	u
Cc1ccc(NS(=O)(=O)c2ccc3[nH]c4c(c3c2)CCCCCC4)cc1Cl	n	n	n
O=C(O)c1cccnc1Nc1cccc(C(F)(F)F)c1	100.1!	n	n
COc1ccc(OC)c(NC(=O)C2CCN(S(=O)(=O)c3ccc4c(c3)CCCC(=O)N4)CC2)c1	72	n	n
Cc1ccc(C)c(C(=O)CSc2nc(-c3ccccc3)nc3c2CCCC3)c1	n	n	n
SMILES	DRV1 agonist	AID inh	UDG counterscr
COc1cc(NC(=O)C2CCCN(S(=O)(=O)c3ccc4c(c3)CCCC(=O)N4)C2)cc(OC)c1 (configuration not stated)	n	n	n
CCOC(=O)N1CCc2c(sc(NCc3cccs3)c2C(=O)Nc2ccc(OC)cc2OC)C1	n	u	n
COc1ccccc1N(CC(=O)Nc1cc(C)cc(C)c1)S(C)(=O)=O	n	n	n
CCc1c(C)nc2nncn2c1NCc1ccc(Cl)cc1	66	n	n
Cn1nc(-c2ccc(C(=O)NC3CCCCC3)cc2)c2ccccc2c1=O	x	n	n
CC(C)C(=O)Nc1ccc(CNC(=O)C2CCC(C(C)(C)C)CC2)cc1 (configuration not stated)	x	n	n
O=C(O)CCNC(=O)c1cc(C2CC2)nc2ccccc12	x	n	n
CCc1[nH]c(C(=O)N2CCCC2c2ccc3c(c2)OCCO3)c(C)c1C(=O)OC (configuration not stated)	x	n	n
COc1ccc(C2C=C(c3ccccc3)Nc3nc(NS(=O)(=O)c4ccc(C)cc4)nn32)cc1 (configuration not stated)	u	n	n
CC(C)(Sc1ccc(CCN(CCCCC2CCCCC2)C(=O)NC2CCCCC2)cc1)C(=O)O	n	89.1µM	n
Cc1ccc(CNC(=O)CN(c2ccc(C)cc2)S(=O)(=O)c2c(C)nn(C)c2C)cc1	n	n	n
Cc1ccc(C)c(OCC(O)Cn2nc(C)c3ccccc3c2=O)c1C (configuration not stated)	x	n	n
Cc1ccc(C)c(N2CCN(C(=O)C3CCCN(S(=O)(=O)c4cccc5nonc45)C3)CC2)c1 (configuration not stated)	n	n	n
N#C/C(=C/c1ccccc1C=O)c1nc2ccccc2s1	x	n	n
COc1ccc(NC(=O)C2CCN(S(=O)(=O)c3ccc4c(c3)CCCC(=O)N4)CC2)c(OC)c1	n	n	n
CCOC(=O)c1c(NC(C)=O)sc2c(OCc3ccc(F)cc3)c(Br)ccc12	x	n	n
CC(C)c1ccc(NC(=O)C2CCN(S(=O)(=O)c3cccc4nonc34)CC2)cc1	n	n	n
O/N=C/c1cccc(OCc2ccc(F)cc2)c1	x	n	n
O=C(Nc1cccc(C(F)(F)F)c1)C1CCN(S(=O)(=O)c2cccs2)CC1	u	u	79.4µM
O=C(Nc1sc2c(c1C(=O)O)CCCC2)c1cccnc1	x	n	n
CCOc1ccc(C(=O)Nc2onc3c2CCCC3)cc1	n	n	n
O=S(=O)(Nc1ccc2nc(-c3ccc(F)cc3)oc2c1)c1ccccc1	u	n	n
Cc1cccc(NC(=O)c2sc3nc4c(cc3c2N)CN(Cc2ccccc2)CC4)c1	n	n	n
COc1ccc(OC)c(CNS(=O)(=O)c2ccc3[nH]c4c(c3c2)CCCCC4)c1	96	n	n
O/N=C/c1ccc(OC(F)F)cc1	x	n	n
SMILES	DRV1 agonist	AID inh	UDG counterscr
COc1ccc(NC(=O)CCS(=O)(=O)c2nc(-c3cccs3)cc(C(F)(F)F)n2)cc1	n	n	n
COc1ccc(NS(=O)(=O)c2ccc3[nH]c4c(c3c2)CCCC4)cc1Cl	90	n	n
Cc1nn(C)c2c1c(C(F)(F)F)cc(=O)n2CC(=O)N1CCCCC1C (configuration not stated)	80	u	n
CCCNC(=O)NC(=O)COC(=O)c1sccc1C	x	n	n
Cc1ccc(CNc2c(C)c(C)nc3nncn23)cc1	u	n	n
Cc1ccccc1CN1CCC(N(C)Cc2ccccc2)CC1	x	n	u
COc1ccccc1C1NC(=O)c2n[nH]c(-c3cccs3)c21 (configuration not stated)	104.2	n	n
Cc1ccc(C)c(N2CCN(C(=O)C3CCCN(S(=O)(=O)c4cccc5nsnc45)C3)CC2)c1 (configuration not stated)	66.0	u	n
CCc1cccc(NC(=O)Cn2c(=O)n(CC(=O)NCCc3ccccc3)c(=O)c3ccccc32)c1	81	n	n
Cc1ccc(NC(=O)c2cc(-c3cccs3)on2)cc1C	n	n	n
Ic1ccc(N2CCN(Cc3c[nH]c4ncccc34)CC2)cc1	76.1	u	n
